A selection: hits, their analogues and other compounds. The true share with any hit is near 21%.
Pf growth 96h = inhibits malaria parasite growth, 96 h; P. falciparum luciferase reporter growth, 96 h; Potency, µM (titrated, usually from 28.7 µM), for inactives: at the top dose activity change, negative = inhibition, hits mostly inhibitors; actives 6.9% (n = 320,000); also: potency is read from the fitted curve at half-maximal effect; % is scaled to controls: 0 for no effect and ±100 for the full control effect
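Infected RBCs, 2% Hct / 0.05% parasitemia final; luciferase-reporter P. falciparum; cpd 96 h, 37 C, 5% CO2; luciferase detection reagent; luminescence.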
CHX counter = counter-screen for Shiga toxin inhibitors: cycloheximide protein synthesis inhibition; cell reporter, cycloheximide protein synthesis inhibition counterscreen; max response, %; actives 12% (n = 300,000); in the data active = max response mostly above about 13%, no sharp cut-off; inactive = mostly below about 14%; also: read at 38.3 µM for the half of the compounds with a filed dose; 0% is about no effect
Pf growth 48h = P. falciparum growth inhibition at 48 hours (one generation); P. falciparum luciferase growth in erythrocytes, 48 h; Potency, µM (series often up to 28.7 µM), for inactives: top-dose activity change, negative = inhibition, usual class: inhibitors; AID 504832; actives 5.9% (n = 310,000); also: potency is read from the fitted curve at half-maximal effect; % is scaled to controls: 0 for no effect and ±100 for the full control effect
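Firefly luciferase activity from engineered P. falciparum reports growth; inhibitors lower the luminescent signal. Cultures contained 2% hematocrit erythrocytes at 0.1% final parasitemia.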
NS1 inh = inhibitors of influenza NS1 protein function; AID 2326; Potency, µM (titrated, usually from 46.1 µM), without a hit: at the top dose activity, positive = more growth; actives 0.4% (n = 270,000); calls by dose curve; also: potency is read from the fitted curve at half-maximal effect; actives are rising curves; nearly all actives have a fitted effect of over 50% in size
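S. cerevisiae expressing influenza A NS1, grown in glucose, washed, then diluted 1:100 into pH 6.0 -URA galactose medium with 23 nl compound. Growth recovery read as OD600; NS1-free strain serves as control.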
Shiga toxin inh = blocks Shiga toxin action in Vero cells | actives 9.2% (n = 290,000) | AID 2315 | Vero cells, Shiga toxin protein synthesis inhibition reporter | inhibition, % at 38.7 µM; in the data active = inhibition mostly above about 28%, no sharp cut-off; inactive = mostly below about 43%; also: 0% is about no effect
SARS PLP yeast = blocks SARS-CoV papain-like protease in a yeast assay; Potency, µM (series often up to 32.9 µM), without a hit: at the top dose activity, positive = growth rescue, most hits filed as activators; actives 0.19% (n = 330,000); S. cerevisiae expressing SARS-CoV PLpro, growth rescue; calls by dose curve; also: potency is read from the fitted curve at half-maximal effect; 0% is about no effect; nearly all actives have a fitted effect of over 55% in size
The depositor's hits bear a star; ? = inconclusive; · = no result given. Unless noted, calls follow the shape of the dose curve; as a rule, active = well fitted inhibition curve with a large enough effect; inconclusive = small, poorly fitted or top-dose-only effect, or another doubt; inactive = no such curve, though single readings can be large or run the other way.

SMILES | Pf growth 96h | CHX counter | Pf growth 48h | NS1 inh | Shiga toxin inh | SARS PLP yeast
CCOC(=O)C1(Cc2cccc(Cl)c2)CCCN(C2CCN(C(C)=O)CC2)C1 (stereo not given) | 54.2% | -1.0 | ? | -4.1% | 16.2 | 2.4%
Cn1cc(C(=O)N/N=C/c2cccs2)c2ccccc21 | ? | 39.1* | ? | -21.0% | 67.5* | -44.9%
CN1CCN(CCCN2c3ccccc3Sc3ccc(Cl)cc32)CC1 | 9.28µM* | -5.3 | 9.28µM* | -30.4% | -19.3 | -30.1%
CN(c1ccc(C(=O)Nc2ccccc2C(F)(F)F)cc1)S(C)(=O)=O | ? | 20.3 | 83.5% | -1.9% | 40.9* | 5.5%
CCOC(=O)N1CCN(C(=O)C2CCN(S(=O)(=O)c3ccc(NC(C)=O)cc3)CC2)CC1 | 8.28µM* | -0.6 | ? | 5.5% | -5.6 | -9.9%
O=C(Nc1ccccc1)c1ccc(-c2ccc(Br)cc2)o1 | 102.7% | 37.8* | 112.8% | -1.1% | 53.9* | -67.7%
O=C(NCCc1ccccc1)C1CC(=O)N(C2CCCCCC2)C1 (stereo not given) | -4.1% | 0.2 | 5.1% | -7.1% | -4.8 | 1.0%
Cc1ccc(-c2[nH]ncc2CNCCc2cnn(-c3ccccc3)c2)cc1C | ? | 1.3 | 13.1µM* | 9.5% | -7.8 | -2.1%
O=C(N/N=C/C=C\c1ccco1)c1cccnc1 | 0.9% | 10.8 | 3.7% | 11.4% | -3.4 | -18.8%
O=C(Nc1ccon1)c1cc2c(s1)CCCC2 | 3.6% | 35.1* | 57.9% | -45.5% | 63.7* | -18.7%
CCOc1ccccc1OCCCOc1ccc([N+](=O)[O-])cc1Cl | 10.4µM* | -3.8 | ? | -91.2% | 4.4 | -32.7%
C#CCCc1cocc1/C=[N+](\[O-])c1ccc(C(=O)OCC)cc1 | ? | · | ? | · | · | -24.5%
Cn1cc(S(=O)(=O)N2CCCC2)cc1C(=O)NCc1ccccc1 | -7.4% | 5.9 | 19.3% | 22.8% | -2.9 | -9.0%
COc1ccc2oc(=Nc3ccc(C(=O)O)cc3)c(C(=O)NCc3ccco3)cc2c1 | ? | 7.4 | 266.4% | · | 23.0 | 0.1%
O=S(=O)(NC1CCCCCCC1)c1ccccc1 | ? | -0.2 | 23.3% | -9.5% | -6.4 | 0.3%
O=c1c(O)c(-c2ccc(O[C@@H]3O[C@H](CO)[C@@H](O)[C@H](O)[C@H]3O)c(O)c2)oc2cc(O)cc(O)c12 | · | -3.0 | · | · | 8.0 | ·
CNCCCCOc1ccc(C(C)(C)C)cc1Cl | 79.8% | 16.2 | ? | 2.9% | 17.1 | -0.3%
O=C(N/N=C/c1cccnc1)c1ccc(F)cc1 | 11.8% | 11.3* | 41.8% | 4.5% | 37.6 | -2.0%
CCC(=O)N(CCc1ccccc1C)Cc1cc2ccc(C)cc2[nH]c1=O | 0.0% | 0.3 | -8.7% | ? | -3.6 | -0.6%
OC(c1cc(C(F)(F)F)nc2c(C(F)(F)F)cccc12)C1CCCCN1 (stereo not given) | 0.0037µM* | · | 0.0093µM* | · | · | ·
Cc1cc(C)cc(NC(=O)CN(c2ccc(F)cc2)S(C)(=O)=O)c1 | ? | 6.3 | 8.1% | -5.5% | 49.7 | 0.3%
CCCc1c(C(=O)NNc2ccccc2OC)cnn1-c1ccccc1 | 9.28µM* | 23.5* | ? | 4.2% | 40.9* | -0.6%
CCc1oc2ccccc2c1C(=O)c1cc(I)c(O)c(I)c1 | 1.9µM* | · | -15.0% | · | · | ·
CC(C)c1ccccc1NC(=O)CNC(C)c1ccc(F)cc1 (stereo not given) | 3.5% | 1.7 | -26.7% | 2.0% | 1.9 | -2.0%
O=C(COC(=O)/C=C/c1ccc(OC(F)F)cc1)Nc1ccc2[nH]c(=O)[nH]c2c1 | · | · | · | · | · | 14.0%
SMILES | Pf growth 96h | CHX counter | Pf growth 48h | NS1 inh | Shiga toxin inh | SARS PLP yeast
COc1ccc(OCC(=O)NNC(=O)C(=O)Nc2ccccc2)cc1 | · | · | · | · | · | -0.7%
O=c1[nH]c(=S)[nH]c(O)c1N=Nc1ccc(S(=O)(=O)N2CCOCC2)cc1 | ? | 2.7 | ? | -0.9% | -2.8 | -1.7%
CC1CCN(C(=O)c2ccc3ccccc3c2)CC1 | ? | 39.2* | -34.9% | -9.0% | 52.4* | -3.5%
Nn1c(-c2ccccn2)nnc1-c1ccccn1 | ? | 32.1* | -4.5% | -16.7% | 57.5* | -10.6%
CC(C)(C)CC(=O)NCCc1csc(-c2ccccc2)n1 | 43.1% | 21.8* | -2.2% | -78.2% | 34.0* | -9.4%
Cc1cc(C(C)(C)C)cc(C)c1CCNC(=O)c1ccc[n+]([O-])c1 | ? | -2.1 | -15.5% | 3.9% | -9.0 | -0.9%
Cn1ccc(C(=O)Nc2sc3c(c2C#N)CCC3)n1 | 76.7% | 15.9* | 0.8% | -28.3% | 12.1 | -4.5%
Cc1ccc(-c2cc(-c3ccccc3[N+](=O)[O-])[nH]n2)c(O)c1 | -18.3% | 31.0* | -18.2% | -135.0% | 75.4* | -16.3%
Cc1nn(-c2ccccc2)c2[nH]c(=O)c(CNCCN3CCOCC3)cc12 | -6.4% | -2.3 | -1.9% | -4.4% | -13.9 | 6.5%
CCOC(=O)[C@H]1[C@H]2COc3ccc(Br)cc3[C@@H]2N2C(=O)CN(Cc3ccc(C)cc3)C(=O)[C@@]12C | ? | · | 14.7µM* | · | · | -1.0%
O=C(NCCc1ccccc1)C1CC(=O)N(C2CCCCC2)C1 (stereo not given) | 5.86µM* | -2.8 | 11.3% | 5.0% | -4.1 | 8.2%
CCCN1C(=O)/C(=C/c2ccco2)SC1=Nc1ccc(OC)cc1 | ? | 7.0 | 10.4µM* | 9.5% | -8.8 | -3.1%
Cc1ccc(NC(=O)CN(C)C(=O)c2ccc(NS(=O)(=O)c3ccc4[nH]c(=O)[nH]c4c3)cc2)cc1 | -26.3% | · | ? | · | · | -4.3%
Cc1ccc(Nc2cc(-n3cccn3)ncn2)c(C)c1 | -26.2% | 27.8* | · | -51.1% | 22.3 | -3.2%
C/C(=N\NC(=O)c1ccncc1)c1ccc(N(C)C)cc1 | 80.8% | 13.6 | 56.5% | · | 7.1 | -4.6%
CCOC(=O)c1c(N)n(C2CC(C)(C)NC(C)(C)C2)c2nc3ccccc3nc12 | 9.28µM* | -2.3 | 10.4µM* | -2.5% | -14.9 | -11.7%
NC(=O)c1sc2nc(-c3cccnc3)ccc2c1N | -18.2% | 21.8* | 35.9% | -1.8% | 32.5* | -1.7%
CCNC(=S)NNC(=O)c1cccc(Br)c1 | 107.0% | 8.2 | 55.1% | 11.2% | -5.2 | 3.3%
Nn1c(CN2CCCCC2)nc2ccccc2c1=O | 2.33µM* | -0.6 | 32.4% | -0.9% | -1.8 | 1.0%
O=C(N/N=C/c1ccc2c(c1)OCO2)c1cccc2ccccc12 | 50.3% | -0.6 | 4.7% | 3.8% | 18.6 | -0.7%
CCN(CC)C(=O)Cn1cc(C(=O)C(=O)N2CCCc3ccccc32)c2ccccc21 | 4.4% | -4.4 | ? | · | -5.2 | -0.2%
COc1cc(/C=C2/SC(=Nc3ccc(O)cc3)NC2=O)cc(OC)c1O | 1.85µM* | -5.5 | 3.7µM* | 11.8% | 31.8 | -3.2%

Source: PubChem BioAssay
